Data as given in PubChem BioAssay (EPA / NIEHS).
The source made the active and inactive calls. The calls were made as follows: active = hit-call score of the fitted dose curve at least 0.9, where 1 is the maximum; inactive = score below 0.9.

The molecules below were run on Cytochrome P450 3A4 (Homo sapiens) (UniProt P08684) (assay: LTEA_HepaRG_CYP3A4: Life Technologies and Expression Analysis (LTEA) Assay for CYP3A4 using HepaRG (AID 2283487)). Details: mRNA level, 48 h; actives raise or lower the signal.
Method: LTEA_HepaRG is a cell based, multiplexed-readout assay that uses HepaRG, a human liver cell line, with measurements taken at 48 hours after chemical dosing on a 96-well plate.LTEA_HepaRG_CYP3A4 is one of 102 assay component(s) measured in the LTEA HepaRG cell culture assay. It is a marker of NR mediated metabolism.Data from the assay component LTEA_HepaRG_CYP3A4 was analyzed into 1 endpoint. This assay endpoint, LTEA_HepaRG_CYP3A4, was analyzed with bidirectional fitting relative to DMSO as the negative control and baseline of activity. Using a type of inducible reporter, measures of mRNA induction for gain or loss-of-signal activity can be used to understand regulation of transcription factor activity. To generalize the intended target to other relatable targets, this assay endpoint is annotated to the cyp intended target family, where the subfamily is xenobiotic metabolism.
A total of 1060 chemcials from the ToxCast library were tested in eight-point concentration-response experiments. Cell culture and cytotoxicity assays were conducted at Thermo Fisher Scientific's Custom Services facility (Madison, WI). A single lot of human HepaRG cells (Thermo Fisher Scientific, Frederick, MD) was used for the cell culture experiments. 96-well format collagen type I coated plates of human HepaRG cells were prepared using established methods. Briefly, cryopreserved HepaRG cells were thawed, plated at a density of approximately 100,000 cells/well in HepaRG Thaw, Plate, and General Purpose media (HPRG770, Thermo Fisher Scientific), and incubated for 48 hours. 0.5% DMSO was selected as vehicle control to balance the requisite need of DMSO in HepaRG cultures to maintain differentiation (for example, baseline metabolism, proportions of hepatocytes vs. cholangiocytes), while enabling further hepatic receptor pathway activation (for example, PXR and CAR) in response to chemical exposure. 48 hours after plating, the culture medium was replaced with HepaRG Serum-Free Incudtion Media. Cells were exposed to each test chemical in duplicate and maintained in CO2 incubators for another 48 hours. Chemical plates were thawed to room temperature and 200x concentrations of treatment groups were prepared. 8-point conentration-reponse curves were made with the highest exposure at 100 uM, followed by half-log dilutions, all in 0.5% DMSO. Each test plate contained variouse controls, induction positive controls (1mM phenobarbital), cytotoxicity positive controls ([…] aflatoxin B1), vehicle controls (0.5% DMSO), and total lysis controls (0.5% DMSO). Cell morphology images were taken using an Essen IncuCyte FLR automated microscope, with six 96-well plates imaged in about 24 minutes. Images were captured and exported and JPEG files. Spent culture media was transfered to black-well plates for the LDH assay, and remaining media was sorted at -80 C for later use. Cells were treated with RLT buffer and frozen until shipped for gene expression analysis. Total RNA was isolated from the cell suspension in 75 uL of Buffer RLT (Qiagen, Germantown, MD 20874) by Quintiles/Expression Analysis (Durham, NC) using a custom isolation procedure. Total RNA from each plate well was transferred to a preamplification plate. Fluidigm's 96.96 Dynamic ArrayTM (Fluidigm, Amsterdam, the Netherlands) technology was used for gene expression analyses by quantitative reverse transcription polymerase chain reaction (qRT-PCR, performed by Quintiles/Expression Analysis, Durham, NC)89. Standard TaqManTM Assays (Applied Biosystems/ThermoFisher Scientific, Foster City, CA) were used to assess the expression of 93 genes selected based on their selectivity and sensitivity to important hepatic receptors known to be modulated by environmental chemicals; importance in human hepatocyte functionality; and hepatotoxicity. […]

Cytochrome P450 3A4 (Homo sapiens), sequence (P08684 whole entry, looked up): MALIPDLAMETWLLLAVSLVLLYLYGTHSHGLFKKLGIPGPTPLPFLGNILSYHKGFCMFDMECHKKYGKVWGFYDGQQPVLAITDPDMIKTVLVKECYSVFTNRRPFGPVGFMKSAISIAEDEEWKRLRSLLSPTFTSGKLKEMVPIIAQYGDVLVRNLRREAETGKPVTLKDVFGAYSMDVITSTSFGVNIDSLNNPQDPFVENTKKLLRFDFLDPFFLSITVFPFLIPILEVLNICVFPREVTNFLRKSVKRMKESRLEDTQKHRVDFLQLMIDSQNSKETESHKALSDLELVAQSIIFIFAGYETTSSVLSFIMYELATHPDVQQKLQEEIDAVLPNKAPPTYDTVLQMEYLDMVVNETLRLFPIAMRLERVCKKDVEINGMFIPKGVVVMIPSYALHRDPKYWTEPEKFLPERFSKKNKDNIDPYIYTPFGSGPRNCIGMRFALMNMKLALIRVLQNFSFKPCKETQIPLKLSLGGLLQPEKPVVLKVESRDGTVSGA

outcome, inactive:
N[C@@H](Cc1c[nH]c2ccccc12)C(=O)O, Cc1occc(=O)c1O, OCC(O)CO, C=CCCCCCCCCCCCC, CC(C)OC(=O)C(C)(C)Oc1ccc(C(=O)c2ccc(Cl)cc2)cc1, O=C1CCCCC1, CCCCCCCCCCCCCCOS(=O)(=O)O, Cc1ccc(C(C)(C)C)c(O)c1, O=C(O)CN(CC(=O)O)CC(=O)O, CC(C)COC(=O)CCCCC(=O)OCC(C)C, CCCC(=O)O, CN(C)CCCN(C)CCCN(C)C, CC(=O)O, CCCCOC(=O)CCCCC(=O)OCCCC, C#CC(O)C(CC)CCCC (stereo not given), O=C(Oc1ccccc1)c1cccc(C(=O)Oc2ccccc2)c1, COC(=O)CCCC(=O)OC, CC(=O)OC1CC(C)OC(C)O1 (stereo not given), NCCOCCOCCN, C/C=C/C=C/C(=O)O, O=C(O)c1cccnc1, COc1ccc(C(=O)Nc2nc3ccccc3c(NCc3ccccc3)c2C#N)cc1, Cc1cn([C@H]2C=C[C@@H](CO)O2)c(=O)[nH]c1=O, O=C(O)c1[nH]n(-c2ccc(S(=O)(=O)O)cc2)c(=O)c1N=Nc1ccc(S(=O)(=O)O)cc1, CCCCCCC(C=O)=Cc1ccccc1, O=Cc1ccccc1C=O, COC(=O)CCC(=O)OC, CO[C@@H]1COCC[C@@H]1N[C@@H]1CC[C@@](C(=O)N2CCc3ncc(C(F)(F)F)cc3C2)(C(C)C)C1

AC50, active:
CC1=C(C)S(=O)(=O)CCS1(=O)=O 50 µM, Cc1cc(SC2=C(O)C[C@@](CCc3ccc(N)cc3)(C(C)C)OC2=O)c(C(C)(C)C)cc1CO 0.344 µM, CCc1cc(C2=C(C(=O)O)N(c3ccccc3C(F)(F)F)S(=O)(=O)c3ccccc32)cc2c1OCO2 0.679 µM, O=C(N[C@@H](c1ccccc1)[C@@H]1CCCCN1)c1cccc(C(F)(F)F)c1Cl 86.9 µM, O=C(NS(=O)(=O)/C=C/c1cccs1)c1ccc(F)cc1Br 5.73 µM, Cc1cc(Cc2ccc(N)c(C)c2)ccc1N 4.94 µM, CSc1ccc(Oc2ccc(S(N)(=O)=O)cc2CN(C)C)cc1C 14 µM, COc1ccc(OC(F)(F)F)cc1CN[C@H]1CCCN[C@H]1c1ccccc1 91.9 µM, CCC(C)N(C)C(=O)c1cc2ccccc2c(-c2ccccc2Cl)n1 (stereo not given) 3.23 µM, OCC(CO)n1cnc(-c2ccc(F)cc2)c1-c1ccnc(Oc2ccccc2)n1 3.72 µM, CC(=O)O[C@]1(C(C)=O)CC[C@H]2[C@@H]3C=C(Cl)C4=CC(=O)[C@@H]5C[C@@H]5[C@]4(C)[C@H]3CC[C@@]21C 36.5 µM, CCCCC(CC)COP(=O)(OCC(CC)CCCC)OCC(CC)CCCC (stereo not given) 5.79 µM
